The record followed here is PubChem BioAssay.

Molecules are shown by their SMILES. The source made the active and inactive calls.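 Rule for the calls, unless noted: active = normalized viability below 100% at a tested concentration; inactive = the rest.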

Experiment [1] is described as follows: viability loss with induced miR-34 in A549 – imaging, A549 dox-inducible miR-34, nuclei and caspase counts, primary screen (AID 1347080;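 active = compounds whose cell count with miR-34 switched on is under 0.7 times the count with it off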). As to conditions: A549 miR-34 inducible, Hoechst nuclei count, 48 h.
Experiment [2] in a line: MELAS cybrid and Rieske KO viability enhancers – cell-based, MELAS cybrids, Rieske KO mouse fibroblasts, CellTiter-Glo, primary screen (AID 1508586;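 active = mean z-score across replicates of 1.96 or higher in either the MELAS or the Rieske mutant cell line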;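 note: z relative to plate mean and SD of compound and empty wells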). As to conditions: low glucose. On the technique in general: Cellular ATP, detected with luciferase, serves as a proxy for viable cell number.
Experiment [3] in a line: drug combination growth inhibition, ovarian cancer – cell-based, oncology-focused library, rucaparib conditional, profiling panel (AID 1508598). Particulars: patient-derived ovarian cancer cells, CellTiter-Glo viability, 144 h, stronger effect = lower value.
Setting [4] is: stronger effect = lower value, cell number ratio, induced over uninduced.
Where [5] appears, read: measured here: relative caspase fold change +Dox/-Dox.
Setting [6] is: measured here: total cells with miR-34 induction, stronger effect = lower value.
Setting [7] is: measured here: total cells without miR-34 induction.
Setting [8] is: MELAS cybrid survival, CellTiter-Glo 48 h, stronger effect = higher value.
The mark [9] stands for this setting: Rieske KO mouse fibroblast survival, CellTiter-Glo 72 h.
Where [10] appears, read: at 0.000305 µM, OCI-C5x cells, with rucaparib 10 µM, 100% = cells with rucaparib alone.
[11] abbreviates: at 0.000305 µM, OCI-C5x cells, without rucaparib.
[12] abbreviates: at 0.000305 µM, OCI-P5x cells, with rucaparib 20 µM, 100% = cells with rucaparib alone.
[13] abbreviates: at 0.000305 µM, OCI-P5x cells, without rucaparib.
Where [14] appears, read: at 0.00122 µM, OCI-C5x cells, with rucaparib 10 µM, 100% = cells with rucaparib alone.
The mark [15] stands for this setting: at 0.00122 µM, OCI-C5x cells, without rucaparib.
[16] abbreviates: at 0.00122 µM, OCI-P5x cells, with rucaparib 20 µM, 100% = cells with rucaparib alone.
Setting [17] is: at 0.00122 µM, OCI-P5x cells, without rucaparib.
The mark [18] stands for this setting: at 0.00488 µM, OCI-C5x cells, with rucaparib 10 µM, 100% = cells with rucaparib alone.
[19] abbreviates: at 0.00488 µM, OCI-C5x cells, without rucaparib.
Where [20] appears, read: at 0.00488 µM, OCI-P5x cells, with rucaparib 20 µM, 100% = cells with rucaparib alone.
[21] abbreviates: at 0.00488 µM, OCI-P5x cells, without rucaparib.
The mark [22] stands for this setting: at 0.0195 µM, OCI-C5x cells, with rucaparib 10 µM, 100% = cells with rucaparib alone.
The mark [23] stands for this setting: at 0.0195 µM, OCI-C5x cells, without rucaparib.
The mark [24] stands for this setting: at 0.0195 µM, OCI-P5x cells, with rucaparib 20 µM, 100% = cells with rucaparib alone.
Where [25] appears, read: at 0.0195 µM, OCI-P5x cells, without rucaparib.
[26] abbreviates: at 0.0781 µM, OCI-C5x cells, with rucaparib 10 µM, 100% = cells with rucaparib alone.
Where [27] appears, read: at 0.0781 µM, OCI-C5x cells, without rucaparib.
Setting [28] is: at 0.0781 µM, OCI-P5x cells, with rucaparib 20 µM, 100% = cells with rucaparib alone.
[29] abbreviates: at 0.0781 µM, OCI-P5x cells, without rucaparib.
The mark [30] stands for this setting: at 0.313 µM, OCI-C5x cells, with rucaparib 10 µM, 100% = cells with rucaparib alone.
The mark [31] stands for this setting: at 0.313 µM, OCI-C5x cells, without rucaparib.
Where [32] appears, read: at 0.313 µM, OCI-P5x cells, with rucaparib 20 µM, 100% = cells with rucaparib alone.
Setting [33] is: at 0.313 µM, OCI-P5x cells, without rucaparib.
The mark [34] stands for this setting: at 1.25 µM, OCI-C5x cells, with rucaparib 10 µM, 100% = cells with rucaparib alone.
[35] abbreviates: at 1.25 µM, OCI-C5x cells, without rucaparib.
The mark [36] stands for this setting: at 1.25 µM, OCI-P5x cells, with rucaparib 20 µM, 100% = cells with rucaparib alone.
Setting [37] is: at 1.25 µM, OCI-P5x cells, without rucaparib.
Setting [38] is: at 5 µM, OCI-C5x cells, with rucaparib 10 µM, 100% = cells with rucaparib alone.
Setting [39] is: at 5 µM, OCI-C5x cells, without rucaparib.
Setting [40] is: at 5 µM, OCI-P5x cells, with rucaparib 20 µM, 100% = cells with rucaparib alone.
The mark [41] stands for this setting: at 5 µM, OCI-P5x cells, without rucaparib.

In the case of `Cc1[nH]c(C=C2C(=O)Nc3ccc(S(=O)(=O)N(C)c4cccc(Cl)c4)cc32)c(C)c1C(=O)N1CCN(C)CC1`, the figures for the fold change in experiment [1] (setting [4]) and in experiment [1] (setting [5]) were 0.944 (inactive) and 0.91, respectively. The cell count turned out to be 3050 in experiment [1] (setting [6]) and 3230 in experiment [1] (setting [7]). Moreover, the z-score is -0.734 (inactive) in experiment [2] (setting [8]) and -1.1 in experiment [2] (setting [9]). Also, the viability (as a rule, a read-out of living cells in per cent, often relative to untreated cells) in experiment [3] (setting [10]) is 109% (inactive); in experiment [3] (setting [11]), 113% (inactive); in experiment [3] (setting [12]), 106% (inactive); in experiment [3] (setting [13]), 104% (inactive); in experiment [3] (setting [14]), 117% (inactive); in experiment [3] (setting [15]), 112% (inactive). The viability in experiment [3] (setting [16]) is 92.9% (active); in experiment [3] (setting [17]), 98.8% (active); in experiment [3] (setting [18]) it was 118% (inactive); in experiment [3] (setting [19]), 113% (inactive); in experiment [3] (setting [20]), 89.6% (active); in experiment [3] (setting [21]), 96.9% (active). Further, the viability in experiment [3] (setting [22]) was 116% (inactive); in experiment [3] (setting [23]) it was 126% (inactive); in experiment [3] (setting [24]), 96.9% (active); in experiment [3] (setting [25]), 94.2% (active); in experiment [3] (setting [26]) it was 120% (inactive); in experiment [3] (setting [27]), 125% (inactive). The viability is 104% (inactive) in experiment [3] (setting [28]); 102% (inactive) in experiment [3] (setting [29]); 122% (inactive) in experiment [3] (setting [30]); 131% (inactive) in experiment [3] (setting [31]); 113% (inactive) in experiment [3] (setting [32]); 107% (inactive) in experiment [3] (setting [33]). For the same molecule, the viability in experiment [3] (setting [34]) is 138% (inactive); in experiment [3] (setting [35]) it was 151% (inactive); in experiment [3] (setting [36]) it was 114% (inactive); in experiment [3] (setting [37]) it was 107% (inactive); in experiment [3] (setting [38]), 133% (inactive); in experiment [3] (setting [39]), 126% (inactive). Moreover, the viability is 102% (inactive) in experiment [3] (setting [40]) and 58.4% (active) in experiment [3] (setting [41]).

`COc1cc(CCC(C)=O)ccc1O`: the fold change is 0.964 (inactive) in experiment [1] (setting [4]) and 0.351 in experiment [1] (setting [5]). Further, the results for the cell count in experiment [1] (setting [6]) and in experiment [1] (setting [7]) were 7540 and 7830, respectively. Moreover, the z-score was -0.174 (inactive) in experiment [2] (setting [8]) and -0.0455 in experiment [2] (setting [9]).

In the case of `Cc1[nH]c2ccccc2c1CCNCc1ccc(C=CC(=O)NO)cc1`, the results for the fold change in experiment [1] (setting [4]) and in experiment [1] (setting [5]) were 0.894 (inactive) and 0.866, respectively. Besides, the cell count in experiment [1] (setting [6]) came to 1040; in experiment [1] (setting [7]) it was 1160. In addition, the z-score in experiment [2] (setting [8]) was -0.232 (inactive); in experiment [2] (setting [9]), -2.76.

As for `CN1CCCN(C(=O)c2cccc(-c3ccc(C=C4C(=O)Nc5ccc(Cl)cc54)o3)c2)CC1`, the fold change was 0.79 (inactive) in experiment [1] (setting [4]) and 4.28 in experiment [1] (setting [5]). The cell count stood at 2420 in experiment [1] (setting [6]) and 3060 in experiment [1] (setting [7]). For the same molecule, the z-score was 0.13 (inactive) in experiment [2] (setting [8]) and -0.12 in experiment [2] (setting [9]).

Consider `O=C(Nc1ccccc1Br)NC1CCN(c2ccc(C(F)(F)F)cn2)C1` (stereo not given), for which the figures for the fold change in experiment [1] (setting [4]) and in experiment [1] (setting [5]) were 0.944 (inactive) and 0.559, respectively. For the same molecule, the cell count in experiment [1] (setting [6]) was determined as 9350; in experiment [1] (setting [7]) it was 9910. Further, the z-score is -0.215 (inactive) in experiment [2] (setting [8]) and 0.944 in experiment [2] (setting [9]).

Take `C=CS(=O)(=O)NC1CCN(C(=O)CNc2cc(I)c(Cl)cc2OC)CC1`: the fold change was 1.09 (inactive) in experiment [1] (setting [4]) and 0.391 in experiment [1] (setting [5]). The cell count in experiment [1] (setting [6]) stood at 4400; in experiment [1] (setting [7]), 4020. For the same molecule, the z-score was 0.491 (inactive) in experiment [2] (setting [8]) and 1.48 in experiment [2] (setting [9]). Besides, the viability in experiment [3] (setting [10]) is 129% (inactive); in experiment [3] (setting [11]), 112% (inactive); in experiment [3] (setting [12]) it was 97.3% (active); in experiment [3] (setting [13]), 100% (inactive); in experiment [3] (setting [14]) it was 117% (inactive); in experiment [3] (setting [15]), 106% (inactive). Besides, the viability in experiment [3] (setting [16]) was 108% (inactive); in experiment [3] (setting [17]), 101% (inactive); in experiment [3] (setting [18]), 110% (inactive); in experiment [3] (setting [19]) it was 116% (inactive); in experiment [3] (setting [20]), 103% (inactive); in experiment [3] (setting [21]), 102% (inactive). Besides, the viability in experiment [3] (setting [22]) was 117% (inactive); in experiment [3] (setting [23]) it was 102% (inactive); in experiment [3] (setting [24]), 101% (inactive); in experiment [3] (setting [25]) it was 96.9% (active); in experiment [3] (setting [26]), 121% (inactive); in experiment [3] (setting [27]), 107% (inactive). Further, the viability is 107% (inactive) in experiment [3] (setting [28]); 90.5% (active) in experiment [3] (setting [29]); 119% (inactive) in experiment [3] (setting [30]); 93.3% (active) in experiment [3] (setting [31]); 93.4% (active) in experiment [3] (setting [32]); 95.6% (active) in experiment [3] (setting [33]). The viability is 111% (inactive) in experiment [3] (setting [34]); 106% (inactive) in experiment [3] (setting [35]); 96.2% (active) in experiment [3] (setting [36]); 84.8% (active) in experiment [3] (setting [37]); 117% (inactive) in experiment [3] (setting [38]); 105% (inactive) in experiment [3] (setting [39]). The viability was 90.8% (active) in experiment [3] (setting [40]) and 86% (active) in experiment [3] (setting [41]).
